According to PubChem BioAssay AID624331 (National Center for Advancing Translational Sciences (NCATS), 2012):
Records with an inconclusive call do not appear. Entries that show only a call come without a potency. Active and inactive are the calls of the source. The call rests on the fitted dose curve; in most records, active means well fitted activation curve with a large enough effect; inconclusive means small, poorly fitted or top-dose-only effect; inactive means no such curve, though single readings can be large or run the other way.

Assay: qHTS assay for re-activators of p53 using a Luc reporter: Hit Validation with no p53 Expressed
Conditions: p53-null cells, luciferase reporter counter-screen; series mostly up to 46.1 µM
How it was run: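 Counter-screen of primary hits in a cell line not transfected with p53, in Opti-MEM with 10% FBS; compounds at several concentrations (10 mM stock, 1:5; top 46.1 µM in well), 24 h at 37 deg C, 5% CO2. Luminescence read after 10 min with Amplite reagent.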
Potency means the concentration at half of the fitted maximal effect.

| Compound | Potency |
| --- | --- |
| Cc1ccc(-c2nnc(SCc3ccccc3F)o2)cc1 | inactive |
| CC(/C=N/Nc1nc2ccccc2[nH]1)=C\c1ccccc1 | 0.116 µM (active) |
| O=c1nc2sc3ccccc3n2c(=O)n1-c1cccc(Cl)c1 | inactive |
| CS(=O)(=O)n1nc(-c2ccccc2)nc1NCc1ccco1 | inactive |
| COc1ccnc(CSC(N)=Nc2ccccc2OC)c1 | inactive |
| COc1cc(/C=C/C(=O)N2C(=O)c3cccc(N)c3C2=O)cc(OC)c1OC | inactive |
| Cc1ccsc1/C=N/Nc1nc2ccccc2[nH]1 | inactive |
| Cc1cccc(-n2c(C)cc(/C=N\NC(=O)c3cccs3)c2C)c1 | inactive |
| COCCN(Cc1cn[nH]c1-c1ccc2cc(OC)ccc2c1)C(C)C | inactive |
| Cc1ccccc1Cn1nnc(-c2cccc(C(=O)O)c2)n1 | inactive |
| COc1ccc([N+](=O)[O-])cc1NC(=O)CSCc1ccc(Br)cc1 | inactive |
| Cc1nc(NC(=O)C2CC3CCCC(C2)C3=O)sc1C (centres undefined) | inactive |
| Cc1ccc(NC(=S)NC(=O)c2cccs2)cc1F | inactive |
| Cc1cc(N2CCCCC2)n2ncc(-c3ccc(Cl)cc3)c2n1 | inactive |
| O=C(COC(=O)c1ccc(-c2nnc(-c3ccccc3)o2)cc1)c1ccccc1 | 0.146 µM (active) |
| O=C(NOCc1ccccc1)c1ccccc1 | inactive |
| CCSc1nnc(SCC(=O)NC2CCCCC2)s1 | inactive |
| O=C(CCN1C(=O)NC2(CCCC2)C1=O)Nc1ccc(-c2nc3ccccc3s2)cc1 | 2.31 µM (active) |
| COc1ccc(CNC(=O)NC2CCCCC2)cc1 | inactive |
| CCOC(=O)c1sc(NC(=S)NC(=O)c2ccco2)nc1C | inactive |

| Compound | Potency |
| --- | --- |
| COc1ccc(C2/C(=C(/O)c3ccc(C)cc3)C(=O)C(=O)N2CCCN2CCOCC2)cc1 (centres undefined) | inactive |
| COCCn1c(SCC(=O)Nc2ccc(N3CCOCC3)cc2)nc2ccccc21 | inactive |
| CCN(CC)C(=O)CSC(=Nc1ccccc1F)NC#N | inactive |
| Nn1cnnc1N/N=C\c1ccc(-c2ccccc2[N+](=O)[O-])o1 | inactive |
| O=C(COc1ccccc1[N+](=O)[O-])N/N=C/c1cccc(OC(=O)c2ccc3c(c2)OCO3)c1 | inactive |
| COC(=O)CCC(=O)COc1ccccc1C#N | inactive |
| Cc1cccc(NC(=O)c2oc3c(c2C)C(=O)CC(C)(C)C3)n1 | inactive |
| CCOC(=O)N1CCN(S(=O)(=O)c2ccc(C(=O)NNc3nc4c(C)cc(C)cc4s3)cc2)CC1 | inactive |
| Cc1cccc(-n2c(C)cc(C(=O)NC3CCCCC3)c2C)c1 | inactive |
| Cc1ccnc(NC(=O)CCC2CCCCC2)c1 | inactive |
| Clc1ccc(-c2nnc(SCc3ccon3)o2)c(Cl)c1 | 1.84 µM (active) |
| Nc1cccc(-c2nc3ccc(C(=O)c4ccccc4)cc3[nH]2)c1 | inactive |
| CN(c1ccc(C(=O)COC(=O)C2CC2)cc1)S(C)(=O)=O | inactive |
| O=C1CCCC(O)=C1N=Nc1ccc2c(c1)OCO2 | inactive |
| CC1(C)CC(=O)CC(=O)/C1=N\Nc1c(Cl)cc(Cl)cc1Cl | inactive |
| Cc1cc(F)ccc1NC(=O)Nc1ccc2c(c1)OCO2 | inactive |
| O=C(CSc1nnc(-c2ccc(O)cc2)o1)Nc1ccc2c(c1)OCCO2 | inactive |
| CN(CC(=O)Nc1ccc(Cl)c(Cl)c1)C(=O)C1CCCC1 | inactive |
| COc1ccc(C(=O)Nc2nnc(C(F)(F)F)s2)cc1 | inactive |
